Reference: PubChem BioAssay (NCATS)
Records with an inconclusive call do not appear. Calls of active or inactive are those of the source. Unless noted, calls follow the shape of the dose curve; as a rule, active = well fitted curve in either direction with a large enough effect (not every such curve was filed as active); inconclusive = small, poorly fitted or top-dose-only effect, or another doubt; inactive = flat fitted curve, though single readings scatter.

Assays:
[1] = molecular target: Lysosomal acid glucosylceramidase (Homo sapiens) (UniProt P04062); assay: Glucocerebrosidase-p2 (AID 348; in the data active = potency below about 10 µM; also: potency is read from the fitted curve at half-maximal effect); details: purified GBA, blue fluorogenic substrate, 40 min
Method in brief: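 Compounds titrated from 0.6 nM upwards against 0.2 nM enzyme in pH 5.9 citric acid/KH2PO4, taurocholate, tween-20; blue fluorogenic substrate 80 uM, 40 min room temperature, stopped and read Ex 365/Em 440 for AC50.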

[2] = AP1 Signaling Pathway (AID 357); details: ME-180 AP-1-bla reporter, EGF-induced, beta-lactamase ratio, 5 h; at 7.69 µM (top of the series) unless noted;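 also: ME-180 reporter cells stimulated with EGF at its EC50 level; % is scaled to controls: 0 for no effect and ±100 for the full control effect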
Method in brief: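 Modulation of EGF-driven AP-1 transcription was assessed with a beta-lactamase reporter in ME-180 cells. Compound and EC50 EGF were co-incubated 5 hours at 37 °C before 2.5-hour CCF4 loading at room temperature and dual-emission reading.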

[3] = NFAT Signaling Pathway (AID 444); details: Jurkat NFAT-bla M1, carbachol, beta-lactamase ratio, 5 h; at 7.69 µM (top of the series) unless noted;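 also: carbachol stimulus at about its EC50 of 1 µM final; % is scaled to controls: 0 for no effect and ±100 for the full control effect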
Method in brief: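 Read-out: CCF4 FRET ratio (460 nm/530 nm) after 1 h RT dye loading, used for %activity and AC50 from titration series. Cells: Jurkat NFAT-β-lactamase/M1 line, treated with compound plus 1 uM carbachol for 5 h, 37 °C.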

[4] = Stat Signaling Pathway (AID 446); details: ME-180 SIE beta-lactamase reporter, IL-6 stimulated, 5 h; at 7.69 µM (top of the series) unless noted;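 also: ME-180 cervical cancer cells given 40 pM IL-6 alongside compound; SIE-controlled beta-lactamase reporter measured as 460/530 nm FRET emission ratio; % is scaled to controls: 0 for no effect and ±100 for the full control effect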
Method in brief: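 Reporter line: ME-180 cervical carcinoma, SIE-beta-lactamase. Treatment: compound with 40 pM IL-6, 5 hrs, 37 C, in low-serum OPTI-MEM with 10 mM HEPES pH 7.3. Detection: 460/530 nm fluorescence.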

[5] = molecular target: Glucocorticoid receptor (Homo sapiens) (UniProt P04150); assay: GR-GFP Redistribution (AID 450;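 active = compounds whose dose series gives a full or clear partial fitted curve of increased nuclear translocation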; also: potency is read from the fitted curve at half-maximal effect); details: U2OS GR-GFP nuclear translocation, laser cytometry, 2 h
[6] = molecular target: Glucocorticoid receptor (Homo sapiens) (UniProt P04150); assay: GR-EFC Redistribution (AID 451; calls by dose curve; also: potency is read from the fitted curve at half-maximal effect); details: CHO-K1 GR-EFC translocation, beta-gal luminescence, 2 h
Method in brief: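 Translocation of GR-ED fusion to nuclear EA restores b-gal, read by luminescence after 1 h room-temperature detection. Engineered CHO-K1 biosensor cells, 1,000/well, exposed 2 h at 37 C to titrations up to 46 uM final.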

[7] = molecular target: Mitogen-activated protein kinase 10 (Mus musculus) (UniProt Q61831); assay: JNK3 AlphaScreen Assay (AID 530); details: JNK3 lysate, c-Jun phosphorylation; series mostly up to 11.4 µM;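 also: kinase came from lysate of stimulated human HepG2 cells; signal reports phosphorylation of biotinylated GST-cJun 1-79 at Ser73 with 10 µM ATP; % is scaled to controls: 0 for no effect and ±100 for the full control effect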
Method in brief: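 Compound titrations were preincubated 15 minutes at room temperature with substrate, antibody and pre-activated JNK3-containing HepG2 lysate. Reactions were started with 10 uM ATP and stopped with EDTA-containing bead buffer for AlphaScreen detection.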

[8] = molecular target: 3',5'-cyclic-AMP phosphodiesterase 4B (Homo sapiens) (UniProt Q07343); assay: qHTS Assay for Inhibitors of PDE-IV (AID 607; active = well fitted activation curve with a large enough effect in the main read-out, with a control signal flat, not every such curve was filed as active; also: % of control where 0% means no effect); details: HEK293 ACTOne CNG channel cells, membrane potential fluorescence; series mostly up to 22.9 µM
Method in brief: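 Cell-based read-out of cAMP via a modified cyclic nucleotide-gated channel and membrane potential dye (535/590 nm) in HEK293 cells expressing PDE4 endogenously. Compounds tested up to 22.9 uM final; 100 uM RO 20-1724 reference.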

Sequence of Glucocorticoid receptor (Homo sapiens) (P04150 whole entry, looked up, the tested form may be a part): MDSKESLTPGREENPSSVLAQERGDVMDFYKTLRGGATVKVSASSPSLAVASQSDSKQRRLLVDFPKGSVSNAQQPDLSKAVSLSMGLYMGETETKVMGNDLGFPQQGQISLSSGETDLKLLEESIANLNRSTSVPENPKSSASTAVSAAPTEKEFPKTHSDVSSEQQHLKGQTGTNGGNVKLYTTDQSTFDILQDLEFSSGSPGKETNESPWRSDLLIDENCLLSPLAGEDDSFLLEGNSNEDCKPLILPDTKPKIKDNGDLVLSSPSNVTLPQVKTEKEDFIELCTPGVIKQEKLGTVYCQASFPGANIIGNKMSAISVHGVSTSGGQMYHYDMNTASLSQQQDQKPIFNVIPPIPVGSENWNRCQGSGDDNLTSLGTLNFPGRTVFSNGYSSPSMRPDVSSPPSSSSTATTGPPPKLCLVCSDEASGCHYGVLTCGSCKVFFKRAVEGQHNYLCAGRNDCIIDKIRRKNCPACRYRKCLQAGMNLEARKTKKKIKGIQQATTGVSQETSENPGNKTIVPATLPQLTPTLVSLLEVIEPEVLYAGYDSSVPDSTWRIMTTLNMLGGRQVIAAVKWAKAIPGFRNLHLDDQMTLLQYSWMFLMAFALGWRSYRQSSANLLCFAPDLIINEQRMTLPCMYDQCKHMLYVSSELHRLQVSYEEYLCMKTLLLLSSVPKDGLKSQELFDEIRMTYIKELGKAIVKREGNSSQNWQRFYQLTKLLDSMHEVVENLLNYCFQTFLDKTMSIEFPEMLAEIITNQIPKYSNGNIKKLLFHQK
Sequence of Lysosomal acid glucosylceramidase (Homo sapiens) (P04062 whole entry, looked up): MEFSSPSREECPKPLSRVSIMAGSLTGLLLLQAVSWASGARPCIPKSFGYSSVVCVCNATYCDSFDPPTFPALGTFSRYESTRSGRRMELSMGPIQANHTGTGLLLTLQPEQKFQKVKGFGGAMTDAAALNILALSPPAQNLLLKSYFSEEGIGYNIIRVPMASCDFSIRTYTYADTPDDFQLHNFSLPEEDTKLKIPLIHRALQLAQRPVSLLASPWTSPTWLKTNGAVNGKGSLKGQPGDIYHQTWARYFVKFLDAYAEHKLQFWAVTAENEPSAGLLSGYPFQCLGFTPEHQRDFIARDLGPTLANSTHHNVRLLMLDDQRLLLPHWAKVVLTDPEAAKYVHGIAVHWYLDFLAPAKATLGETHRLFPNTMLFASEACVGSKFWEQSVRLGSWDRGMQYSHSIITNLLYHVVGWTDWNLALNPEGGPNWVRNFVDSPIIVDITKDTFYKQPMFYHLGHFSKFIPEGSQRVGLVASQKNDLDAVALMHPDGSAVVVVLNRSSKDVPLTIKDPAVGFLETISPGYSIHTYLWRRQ
Sequence of 3',5'-cyclic-AMP phosphodiesterase 4B (Homo sapiens) (Q07343 whole entry, looked up): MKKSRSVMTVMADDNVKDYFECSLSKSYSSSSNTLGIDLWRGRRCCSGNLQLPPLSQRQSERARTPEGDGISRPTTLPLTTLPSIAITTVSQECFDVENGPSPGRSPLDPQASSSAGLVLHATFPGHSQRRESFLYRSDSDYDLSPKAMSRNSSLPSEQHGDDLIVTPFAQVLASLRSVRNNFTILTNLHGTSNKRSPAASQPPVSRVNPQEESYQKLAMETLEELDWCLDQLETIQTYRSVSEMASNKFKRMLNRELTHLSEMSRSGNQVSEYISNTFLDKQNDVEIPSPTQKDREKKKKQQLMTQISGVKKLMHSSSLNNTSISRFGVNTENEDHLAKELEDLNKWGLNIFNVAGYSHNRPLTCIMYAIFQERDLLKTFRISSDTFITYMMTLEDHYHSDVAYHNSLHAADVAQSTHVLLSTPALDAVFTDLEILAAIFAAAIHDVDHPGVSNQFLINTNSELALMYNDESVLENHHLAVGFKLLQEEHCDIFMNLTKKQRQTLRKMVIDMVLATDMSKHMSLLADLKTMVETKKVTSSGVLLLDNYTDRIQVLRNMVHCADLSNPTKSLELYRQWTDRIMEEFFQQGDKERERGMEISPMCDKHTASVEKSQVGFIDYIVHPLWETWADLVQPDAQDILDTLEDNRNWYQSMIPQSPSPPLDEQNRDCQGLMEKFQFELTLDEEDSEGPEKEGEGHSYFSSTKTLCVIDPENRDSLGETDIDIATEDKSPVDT

c1nnc(NCNc2nncs2)s1
inactive: Potency [1] > 11.4 µM | activity change, negative = inhibition [2] 12.8% | activity change, negative = inhibition [3] 7.13% | activity, negative = inhibition [4] -7.18% | Potency [5] > 46 µM | Potency [6] > 9.22 µM | Potency [7] | Potency [8]

C[C@H](CC(=O)O)C(C(=O)O)C(=O)O
inactive: Potency [1] > 11.4 µM | activity change, negative = inhibition [2] -3.69% | activity change, negative = inhibition [3] -5.24% | activity, negative = inhibition [4] -3.1% | Potency [5] > 46 µM | Potency [6] > 9.22 µM | Potency [7] | Potency [8]

O=C(O)/C(Cc1cn[nH]n1)=N\O
inactive: Potency [1] > 11.4 µM | activity change, negative = inhibition [2] 16.4% | activity change, negative = inhibition [3] 0.206% | activity, negative = inhibition [4] 1.63% | Potency [5] > 46 µM | Potency [6] > 9.22 µM | Potency [7] | Potency [8]

O=C(CN1C(=O)c2ccccc2C1=O)[C@@H](O)CN1C(=O)c2ccccc2C1=O
inactive: Potency [1] > 11.4 µM | activity change, negative = inhibition [2] -10.3% | activity change, negative = inhibition [3] 13.9% | activity, negative = inhibition [4] -0.0648% | Potency [5] > 46 µM | Potency [6] > 9.22 µM | Potency [7] | Potency [8]

C[N+](C)([O-])Cc1cc(-c2ccccc2)ccc1O
inactive: Potency [1] > 11.4 µM | activity change, negative = inhibition [2] -2.32% | activity change, negative = inhibition [3] 1.32% | activity, negative = inhibition [4] -3.36% | Potency [5] > 46 µM | Potency [6] > 9.22 µM | Potency [7] | Potency [8]

N[C@@H](CCCCO)C(=O)O
inactive: Potency [1] > 11.4 µM | activity change, negative = inhibition [2] 4.11% | activity change, negative = inhibition [3] -3.02% | activity, negative = inhibition [4] -3.96% | Potency [5] > 46 µM | Potency [6] > 9.22 µM | Potency [7] | Potency [8]

C[N@@+]1(CC[N@@+]2(C)CCC[C@H]2c2cccnc2)CCC[C@@H]1c1cccnc1
inactive: Potency [1] > 11.4 µM | activity change, negative = inhibition [2] 28.9% | activity change, negative = inhibition [3] -16.4% | activity, negative = inhibition [4] -5.44% | Potency [5] > 46 µM | Potency [6] > 9.22 µM | Potency [7] | Potency [8]

COc1ccc2c(c1)CCc1c(-c3noc4c3CCc3cc(OC)ccc3-4)noc1-2
inactive: Potency [1] > 11.4 µM | activity change, negative = inhibition [2] -10.7% | activity change, negative = inhibition [3] -3.27% | activity, negative = inhibition [4] 2.75% | Potency [5] > 46 µM | Potency [6] > 9.22 µM | Potency [7] | Potency [8]

COc1cc2c(cc1O)[C@@H](c1cc(O)c(O)c(OC)c1)[C@@](O)(C(=O)O)[C@@H](CO)[C@@H]2O
inactive: Potency [1] > 11.4 µM | activity change, negative = inhibition [2] 0.0448% | activity change, negative = inhibition [3] -5.96% | activity, negative = inhibition [4] 4.61% | Potency [5] > 46 µM | Potency [6] > 9.22 µM | Potency [7] | Potency [8]

COc1cc(CN2CCCCC2)cc2cc(C(=O)O)c(=O)oc12
inactive: Potency [1] > 11.4 µM | activity change, negative = inhibition [2] 17.3% | activity change, negative = inhibition [3] 15.7% | activity, negative = inhibition [4] -2.43% | Potency [5] > 46 µM | Potency [6] > 9.22 µM | Potency [7] | Potency [8]

c1ccc(CCNCc2ccco2)nc1
inactive: Potency [1] > 11.4 µM | activity change, negative = inhibition [2] 3.76% | activity change, negative = inhibition [3] -2.01% | activity, negative = inhibition [4] 1.92% | Potency [5] > 46 µM | Potency [6] > 9.22 µM | Potency [7] | Potency [8]

O=C(CSC1=NCCN1)c1ccccc1
inactive: Potency [1] > 11.4 µM | activity change, negative = inhibition [2] -0.79% | activity change, negative = inhibition [3] -8.06% | activity, negative = inhibition [4] -8.19% | Potency [5] > 46 µM | Potency [6] > 9.22 µM | Potency [7] | Potency [8]

N[C@@H](CSc1nc2ccccn2c1[N+](=O)[O-])C(=O)O
inactive: Potency [1] > 11.4 µM | activity change, negative = inhibition [2] -2.33% | activity change, negative = inhibition [3] 9.56% | activity, negative = inhibition [4] -1.41% | Potency [5] > 46 µM | Potency [6] > 9.22 µM | Potency [7] | Potency [8]

C(=N/Nc1ccccn1)/c1cccnc1
inactive: Potency [1] > 11.4 µM | activity change, negative = inhibition [2] 3.9% | activity change, negative = inhibition [3] 5.25% | activity, negative = inhibition [4] 2.75% | Potency [5] > 46 µM | Potency [6] > 9.22 µM | Potency [7] | Potency [8]

CSc1ccc(NC(=O)[C@H]2CCCC[C@@H]2C(=O)O)cc1
inactive: Potency [1] > 11.4 µM | activity change, negative = inhibition [2] 2.18% | activity change, negative = inhibition [3] 4.17% | activity, negative = inhibition [4] 3.36% | Potency [5] > 46 µM | Potency [6] > 9.22 µM | Potency [7] | Potency [8]

NS(=O)(=O)c1ccc(NCc2cnc3ccccc3c2)cc1
inactive: Potency [1] > 11.4 µM | activity change, negative = inhibition [2] -2.59% | activity change, negative = inhibition [3] 13.4% | activity, negative = inhibition [4] 0.424% | Potency [5] > 46 µM | Potency [6] > 9.22 µM | Potency [7] | Potency [8]
